Reference: PubChem BioAssay (NCI)
The panel holds about 83,000 compounds, 20% with a hit somewhere; the sample as a whole holds those more often.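 How to read the values: 0–100, growth inhibition (40 = 60% inhibited); 0, no net growth; -100 to 0, cell death (-40 = 40% of starting cells died; -100 = all dead).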 Activity calls are given as the source filed them. Rule for the calls: active = growth percent below 10; inactive = the rest.

Legend:
Assay in all cases: NCI-60 one-dose screen, 48 h (100 = growth as untreated, 0 = no growth, -100 = all killed)
Details in all cases: 10 µM unless noted
K-562 leukemia = tested on: K-562 leukemia
MALME-3M melanoma = tested on: MALME-3M melanoma
MDA-MB-231 breast = tested on: MDA-MB-231 breast
SF-268 CNS = tested on: SF-268 CNS
SF-295 CNS = tested on: SF-295 CNS
SF-539 CNS = tested on: SF-539 CNS
UACC-257 melanoma = tested on: UACC-257 melanoma
M14 melanoma = tested on: M14 melanoma
HCT-15 colon = tested on: HCT-15 colon
RXF 393 renal = tested on: RXF 393 renal

Measured: growth

CCS(=O)(=O)OCCCl
inactive: K-562 leukemia 122% | MALME-3M melanoma 113% | MDA-MB-231 breast 118% | SF-268 CNS 107% | SF-295 CNS 97.2% | SF-539 CNS 94.9% | UACC-257 melanoma 72.1% | M14 melanoma 116% | HCT-15 colon 92.9%

C/C(=C\CCc1ccoc1)CC/C=C(\C)CCCN1CCC(CO)CC1
inactive: MALME-3M melanoma 11% | MDA-MB-231 breast 50% | SF-268 CNS 79.2% | SF-295 CNS 47.4% | SF-539 CNS 48.9% | UACC-257 melanoma 49% | M14 melanoma 36.3% | HCT-15 colon 25.5%
active: K-562 leukemia -15.8%

C/C(=C\CCc1ccsc1)CC/C=C(\C)CCCN1CCC(CO)CC1
inactive: MDA-MB-231 breast 19.6% | SF-268 CNS 60.6%
active: K-562 leukemia -51.4% | MALME-3M melanoma -66.9% | SF-295 CNS 7.65% | SF-539 CNS 9.87% | UACC-257 melanoma -32.4% | M14 melanoma -47.4% | HCT-15 colon 0.233%

COc1cc(/C=C/C(=O)c2ccc(F)cc2)ccc1OCCCCCOc1cc2c(cc1OC)C(=O)N1CCCC1C=N2 (stereo not drawn)
inactive: SF-295 CNS 72.2%
active: K-562 leukemia -6.46% | MALME-3M melanoma -77.6% | MDA-MB-231 breast -33% | SF-268 CNS -29.9% | SF-539 CNS -67.1% | UACC-257 melanoma 8.38% | M14 melanoma -70% | HCT-15 colon -3.47%

COc1ccc2nc3cc(Cl)ccc3c(Nc3cc(C(C)C)c(O)cc3C)c2c1
inactive: K-562 leukemia 19.4% | MALME-3M melanoma 39.3% | MDA-MB-231 breast 37.7% | SF-268 CNS 64% | SF-539 CNS 59.5% | UACC-257 melanoma 47% | M14 melanoma 56.2% | HCT-15 colon 10.6%
active: SF-295 CNS 5.22%

CC1=CC(=O)C(C(C)=Nc2ccccc2Cl)C(=O)O1 (stereo not drawn)
active: UACC-257 melanoma -17.3%
inactive: K-562 leukemia 105% | MALME-3M melanoma 123% | MDA-MB-231 breast 105% | SF-268 CNS 101% | SF-295 CNS 121% | SF-539 CNS 101% | M14 melanoma 107% | HCT-15 colon 105%

C/C(=C\CCc1ccsc1)CC/C=C(\C)CCCN1CCN(CCO)CC1
active: K-562 leukemia -27.4% | MALME-3M melanoma -14.4% | HCT-15 colon -22.2%
inactive: MDA-MB-231 breast 27% | SF-268 CNS 71.7% | SF-295 CNS 35.9% | SF-539 CNS 57.8% | UACC-257 melanoma 11.4% | M14 melanoma 14.2%

NS(=O)(=O)c1ccc(NC2=C(Cl)C(=O)c3ccccc3C2=O)cc1
inactive: K-562 leukemia 18.6% | MALME-3M melanoma 135% | MDA-MB-231 breast 79.7% | SF-268 CNS 118% | SF-295 CNS 111% | SF-539 CNS 89.6% | UACC-257 melanoma 92.5% | M14 melanoma 99.9% | HCT-15 colon 46.5%

CN(C)c1ccc(/C=C\c2ccnc3ccccc23)cc1
inactive: K-562 leukemia 26.8% | MALME-3M melanoma 84.8% | MDA-MB-231 breast 70.3% | SF-268 CNS 92.1% | SF-295 CNS 61.6% | SF-539 CNS 78.3% | UACC-257 melanoma 80.9% | M14 melanoma 83.9% | HCT-15 colon 58.5%

COc1ccc(C(=O)COc2cccc(/C=C3\Oc4ccc5ccccc5c4C3=O)c2)cc1
inactive: K-562 leukemia 81.4% | MALME-3M melanoma 17.2% | MDA-MB-231 breast 79.3% | SF-268 CNS 83.7% | SF-295 CNS 119% | UACC-257 melanoma 95.7% | M14 melanoma 49.2% | HCT-15 colon 43.7%
active: SF-539 CNS -50%

c1cnc2ccc3ncccc3c2c1
inactive: K-562 leukemia 106% | MALME-3M melanoma 146% | MDA-MB-231 breast 114% | SF-268 CNS 107% | SF-295 CNS 113% | SF-539 CNS 104% | UACC-257 melanoma 83.5% | M14 melanoma 99.8% | HCT-15 colon 108%

COc1ccc(/C(=C2\O[C@@H]([C@H](O)CO)[C@H]3OC(C)(C)O[C@@H]23)c2cc(OC)c(OC)c(OC)c2)cc1O
inactive: K-562 leukemia 12.6% | MALME-3M melanoma 75.7% | MDA-MB-231 breast 97% | SF-268 CNS 71.1% | SF-295 CNS 92.5% | SF-539 CNS 68.2% | UACC-257 melanoma 97.9% | M14 melanoma 47.7% | HCT-15 colon 62.2%

O=C1OCCCCCCCCCC#Cc2ccccc21
inactive: K-562 leukemia 94.2% | MALME-3M melanoma 146% | MDA-MB-231 breast 110% | SF-268 CNS 182% | SF-295 CNS 151% | SF-539 CNS 105% | UACC-257 melanoma 124% | M14 melanoma 109% | HCT-15 colon 109%

O=C1NCC(Nc2ccc(Br)cc2Cl)C(=O)N1 (stereo not drawn)
inactive: K-562 leukemia 95.5% | MDA-MB-231 breast 104% | RXF 393 renal 112% | SF-268 CNS 105% | SF-295 CNS 118% | SF-539 CNS 98.9% | UACC-257 melanoma 160% | M14 melanoma 93.8% | HCT-15 colon 107%

Cn1[nH]cc(/C=N/C(N)=O)c1=O
inactive: K-562 leukemia 103% | MALME-3M melanoma 121% | MDA-MB-231 breast 101% | SF-295 CNS 115% | SF-539 CNS 113% | UACC-257 melanoma 119% | M14 melanoma 107% | HCT-15 colon 105%

C=CCOc1ccc2c(c1)CC[C@@H]1[C@@H]2CC[C@@]2(C)[C@H]1CC[C@]2(C)O
active: K-562 leukemia 4.02%
inactive: MDA-MB-231 breast 64.7% | RXF 393 renal 106% | SF-268 CNS 85.7% | SF-295 CNS 94.8% | SF-539 CNS 76.5% | UACC-257 melanoma 53.9% | M14 melanoma 88.7% | HCT-15 colon 65.2%

OC(c1cc(C(F)(F)F)nc2c(C(F)(F)F)cccc12)C1CCCCN1 (stereo not drawn)
inactive: K-562 leukemia 14.7% | MALME-3M melanoma 100% | MDA-MB-231 breast 47.1% | SF-268 CNS 47.9% | SF-295 CNS 88.2% | SF-539 CNS 82.8% | M14 melanoma 76% | HCT-15 colon 77.5%

CC(=O)Nc1ccc2c(c1)Cc1c(F)c(F)c(F)c(F)c1-2
inactive: K-562 leukemia 104% | MALME-3M melanoma 113% | MDA-MB-231 breast 75.1% | SF-268 CNS 91.9% | SF-295 CNS 90.5% | SF-539 CNS 87.7% | M14 melanoma 114% | HCT-15 colon 83.4%

CN(C)CCCN1c2nc3ccccc3cc2Sc2cc3ccccc3nc21
active: K-562 leukemia 4.31% | MALME-3M melanoma -75.9% | MDA-MB-231 breast -82.8% | SF-295 CNS -74.7% | SF-539 CNS -94.6% | UACC-257 melanoma -69.5% | HCT-15 colon 2.14%
inactive: SF-268 CNS 27.2%

C[C@]12C[C@H](O)[C@H]3[C@@H](CCC4=CC(=O)CC[C@@]43C)[C@@H]1CC[C@@H]2C(=O)CO
inactive: K-562 leukemia 66.7% | MALME-3M melanoma 95.3% | MDA-MB-231 breast 80.5% | SF-268 CNS 98.8% | SF-295 CNS 126% | SF-539 CNS 89.3% | M14 melanoma 107% | HCT-15 colon 92%

CCOc1cc(C(C)(C)C)ccc1C1=N[C@H](c2ccc(Cl)cc2)[C@H](c2ccc(Cl)cc2)N1C(=O)N1CCN(CC#Cc2cccc3c2CN([C@@H]2CCC(=O)NC2=O)C3=O)CC1
active: MALME-3M melanoma -32.9% | MDA-MB-231 breast -15.5% | HCT-15 colon 2.53%
inactive: K-562 leukemia 24.5% | SF-268 CNS 39.9% | SF-295 CNS 35.1% | SF-539 CNS 70.3% | UACC-257 melanoma 42.6%

CC(=O)NCCSC(=O)C(=O)SCCNC(C)=O
inactive: K-562 leukemia 95.6% | MALME-3M melanoma 138% | MDA-MB-231 breast 107% | SF-268 CNS 109% | SF-295 CNS 102% | SF-539 CNS 97.5% | M14 melanoma 106% | HCT-15 colon 119%

CCCOc1ccc2c(c1)CC[C@@H]1[C@@H]2CC[C@@]2(C)[C@H]1CC[C@]2(C)O
inactive: MDA-MB-231 breast 51.1% | RXF 393 renal 83.7% | SF-268 CNS 81.5% | SF-295 CNS 58.7% | SF-539 CNS 67.5% | UACC-257 melanoma 73.8% | M14 melanoma 79.5% | HCT-15 colon 56.7%
active: K-562 leukemia 1.46%

Nc1cc(Cl)c(S(N)(=O)=O)cc1S(N)(=O)=O
inactive: K-562 leukemia 104% | MALME-3M melanoma 84.5% | MDA-MB-231 breast 113% | SF-268 CNS 113% | SF-295 CNS 111% | SF-539 CNS 88.1% | M14 melanoma 108% | HCT-15 colon 97.9%

COc1cc(/C=C2\COc3ccc(O)c(O)c3C2=O)cc(OC)c1
inactive: SF-268 CNS 11% | SF-295 CNS 80.3%
active: K-562 leukemia -0.232% | MALME-3M melanoma -59.4% | MDA-MB-231 breast -37.1% | SF-539 CNS -70.1% | UACC-257 melanoma 6.52% | HCT-15 colon -24.1%

Nc1nc(Cl)c2[nH]cnc2n1
inactive: K-562 leukemia 118% | MALME-3M melanoma 94.4% | MDA-MB-231 breast 111% | SF-268 CNS 101% | SF-295 CNS 93.7% | SF-539 CNS 97.4% | HCT-15 colon 103%

C[n+]1ccc(Nc2ccc(NC(=O)c3ccc(Nc4cc[n+](C)c5ccc(N)cc45)cc3)cc2)cc1
inactive: K-562 leukemia 88.5% | MALME-3M melanoma 142% | MDA-MB-231 breast 97% | SF-268 CNS 105% | SF-295 CNS 72.7% | SF-539 CNS 85.9% | M14 melanoma 103% | HCT-15 colon 99.9%

CC12CCCCC1C(C(N)=O)C(=O)O2 (stereo not drawn)
inactive: K-562 leukemia 102% | MALME-3M melanoma 120% | MDA-MB-231 breast 101% | SF-295 CNS 109% | SF-539 CNS 112% | UACC-257 melanoma 107% | M14 melanoma 104% | HCT-15 colon 106%

Oc1ccccc1C=Nc1ccccc1N=Cc1ccccc1O.[Cu+2]
inactive: K-562 leukemia 36.7% | MDA-MB-231 breast 63.5% | RXF 393 renal 104% | SF-268 CNS 75.2% | SF-295 CNS 68.6% | SF-539 CNS 76% | UACC-257 melanoma 45.4% | M14 melanoma 65.2% | HCT-15 colon 56.5%

O[C@@H]1Cc2ccc3ccccc3c2N[C@H](c2ccoc2)C1
inactive: K-562 leukemia 102% | MDA-MB-231 breast 96.2% | RXF 393 renal 108% | SF-268 CNS 105% | SF-295 CNS 110% | SF-539 CNS 93.6% | UACC-257 melanoma 105% | M14 melanoma 101% | HCT-15 colon 111%

COc1ccc(/C=C2\COc3ccc(O)c(O)c3C2=O)cc1OC
active: K-562 leukemia 0.0834% | MALME-3M melanoma -57.4% | MDA-MB-231 breast -2.32% | SF-268 CNS 9.74% | SF-539 CNS -55.4% | HCT-15 colon -39.4%
inactive: SF-295 CNS 72.2% | UACC-257 melanoma 31.4%

CCC(CCC(C)C1CCC2C3CC=C4CC(O)CCC4(C)C3CCC12C)C(C)C (stereo not drawn) (tested in a mixture with another compound)
inactive: K-562 leukemia 82% | MALME-3M melanoma 138% | MDA-MB-231 breast 115% | SF-268 CNS 79.9% | SF-295 CNS 76.9% | SF-539 CNS 80.3% | M14 melanoma 92.2% | HCT-15 colon 95.6%
